The results in this text go back to PubChem BioAssay (NCATS).

Results filed as inconclusive are left out. Active and inactive are the calls of the source. Calls follow the shape of the dose curve; as a rule, active = well fitted inhibition curve with a large enough effect; inconclusive = small, poorly fitted or top-dose-only effect; inactive = no such curve, though single readings can be large or run the other way.
% is scaled to controls: 0 for no effect and ±100 for the full control effect; potency is read from the fitted curve at half-maximal effect.

This test in a line: Primary qHTS for inhibitors of nuclear receptor binding SET domain protein 2 (NSD2) in an RCH-ACV wild type WT cells (2C) (AID 1645877). Also: nearly all actives have a fitted effect of over 70% in size. The conditions noted are these: RCH-ACV (leukaemia line) NSD2 WT (2C) viability, CellTiter-Glo, 72 h; series mostly up to 44.9 µM; activity change, negative = cell killing: at the top concentration. (In general: In qHTS, concentration-response curves come from the screen itself.)
`CCNC(=O)[C@@H]1CCCN1C(=O)[C@H](CCCN=C(N)N)NC(=O)[C@H](CC(C)C)NC(=O)[C@@H](C)NC(=O)[C@H](Cc1ccc(O)cc1)NC(=O)[C@H](CO)NC(=O)[C@H](Cc1c[nH]c2ccccc12)NC(=O)[C@H](Cc1cnc[nH]1)NC(=O)[C@@H]1CCC(=O)N1`: the “outcome” value was “inactive [at 17.3 µM]”. With `CC(c1c[nH]c2ccccc12)C(O)C(=O)O` (stereo unspecified), the “activity change, negative = cell killing” value was 0.239% (inactive).

As for `C[C@@H]1C[C@H]2[C@@H]3CCC4=CC(=O)C=C[C@]4(C)[C@@]3(F)[C@@H](O)C[C@]2(C)[C@@]1(O)C(=O)COP(=O)(O)O`, the Potency is 91.6 nM (active).

In the case of `C=C[C@@]1(C)CC(=O)C2[C@](C)(O1)[C@@H](OC(C)=O)[C@@H](O)[C@H]1C(C)(C)CCC[C@]21C` (stereo partly specified), the outcome was “inactive [at 9.23 µM]”. With `CC(=O)O[C@@H]1C[C@@]23C[C@@]24CC[C@H](OC2OC[C@@H](O)[C@H](O)[C@H]2O)C(C)(C)[C@@H]4CC[C@H]3[C@]2(C)CC3OC4(C[C@@H](C)C3[C@@]12C)OCC1(C)OC14` (stereo partly specified), the “activity change, negative = cell killing” value is 1.87% [at 17.3 µM] (inactive). `O=C1Nc2ccc(O)cc2O[C@H]1O[C@@H]1O[C@H](CO)[C@@H](O)[C@H](O)[C@H]1O`: the result was inactive.
